Experimental data: PubChem BioAssay AID1159580 (chemical genetic matrix, 2015)
The campaign covered roughly 5,500 compounds. About 2,000 (36%) were called active. Another 18% or so got no clear call; they are omitted. No stated cut-off is given here; in the data, active means normalized growth mostly below about 0.91 (no sharp cut-off); inconclusive means no clear call, values can overlap the other calls; inactive means mostly above about 0.92. Some of the results follow.

Assay: chemical genetic growth profiling, strain panel (AID 1159580);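 further: tested at 20 µM; growth read once vehicle control cultures reached saturation at 30 °C; 1 = growth at the plate median or of vehicle wells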
Details: S. cerevisiae deletion strains, growth OD

Measured: normalized growth

C=C1C(=O)[C@]23[C@H](O)[C@H]1CC[C@H]2[C@@]12CO[C@]3(O)[C@H](O)[C@@H]1C(C)(C)CC[C@@H]2O
inactive: locus YAL021C, strain ccr4, stronger effect = lower value 1.02 | locus YAL026C, strain drs2, stronger effect = lower value 0.99 | locus YAL030W, strain snc1, stronger effect = lower value 1 | locus YBL061C, strain skt5, stronger effect = lower value 0.987 | locus YBR009C, strain hhf1, stronger effect = lower value 0.948 | locus YBR023C, strain chs3, stronger effect = lower value 0.991 | locus YBR171W, strain sec66, stronger effect = lower value 0.999 | locus YBR231C, strain swc5, stronger effect = lower value 1.01 | locus YBR279W, strain paf1, stronger effect = lower value 1 | locus YCL011C, strain gbp2, stronger effect = lower value 0.983 | locus YCL016C, strain dcc1, stronger effect = lower value 0.972 | locus YCL061C, strain MRC1, stronger effect = lower value 1 | locus YCL069W, strain vba3, stronger effect = lower value 0.995 | locus YCR088W, strain abp1, stronger effect = lower value 1 | locus YDL005C, strain med2, stronger effect = lower value 1.01 | locus YDL040C, strain nat1, stronger effect = lower value 0.993 | locus YDR001C, strain nth1, stronger effect = lower value 1 | locus YDR069C, strain doa4, stronger effect = lower value 1.04 | locus YDR137W, strain rgp1, stronger effect = lower value 0.99 | locus YDR159W, strain sac3, stronger effect = lower value 1 | locus YDR195W, strain ref2 1.03 | locus YDR297W, strain sur2, stronger effect = lower value 1 | locus YDR334W, strain swr1, stronger effect = lower value 0.994 | locus YDR335W, strain msn5, stronger effect = lower value 1 | locus YDR392W, strain spt3, stronger effect = lower value 0.883 | locus YEL003W, strain gim4, stronger effect = lower value 0.992 | locus YEL037C, strain rad23, stronger effect = lower value 1 | locus YEL061C, strain CIN8 (second series), stronger effect = lower value 1 | locus YER015W, strain faa2, stronger effect = lower value 0.982 | locus YER016W, strain bim1, stronger effect = lower value 1.01 | locus YER111C, strain swi4, stronger effect = lower value 0.999 | locus YER155C, strain BEM2 (second series), stronger effect = lower value 0.984 | locus YFR010W, strain ubp6, stronger effect = lower value 0.995 | locus YGL167C, strain pmr1, stronger effect = lower value 0.995 | locus YGL173C, strain kem1, stronger effect = lower value 1 | locus YGL227W, strain vid30, stronger effect = lower value 1 | locus YGL240W, strain doc1, stronger effect = lower value 1.02 | locus YGL253W, strain hxk2, stronger effect = lower value 1.02 | locus YHR013C, strain ard1, stronger effect = lower value 1.03 | locus YHR027C, strain rpn1, stronger effect = lower value 0.986 | locus YHR030C, strain SLT2, stronger effect = lower value 1.01 | locus YHR079C, strain IRE1, stronger effect = lower value 0.992 | locus YHR142W, strain chs7, stronger effect = lower value 1.01 | locus YJL092W, strain hpr5, stronger effect = lower value 1.02 | locus YJL095W, strain BCK1 (second series), stronger effect = lower value 0.99 | locus YJL095W, strain BCK1, stronger effect = lower value 0.974 | locus YJL115W, strain asf1, stronger effect = lower value 0.988 | locus YJL129C, strain trk1, stronger effect = lower value 1.03 | locus YJL154C, strain vps35, stronger effect = lower value 1.01 | locus YJL164C, strain tpk1, stronger effect = lower value 0.972 | locus YJL166W, strain qcr8, stronger effect = lower value 1.02 | locus YJL187C, strain SWE1, stronger effect = lower value 1.02 | locus YJR066W, strain TOR1, stronger effect = lower value 0.962 | locus YKL160W, strain elf1, stronger effect = lower value 1.04 | locus YKR026C, strain gcn3, stronger effect = lower value 0.994 | locus YKR091W, strain srl3, stronger effect = lower value 0.995 | locus YLL001W, strain dnm1, stronger effect = lower value 1 | locus YLL026W, stronger effect = lower value 0.992 | locus YLL041C, strain sdh2, stronger effect = lower value 0.991 | locus YLR027C, strain aat2, stronger effect = lower value 1 | locus YLR113W, strain HOG1, stronger effect = lower value 0.94 | locus YLR221C, strain rsa3, stronger effect = lower value 0.975 | locus YLR258W, strain gsy2, stronger effect = lower value 0.994 | locus YLR262C, strain YPT6 (second series), stronger effect = lower value 1.01 | locus YLR320W, strain mms22, stronger effect = lower value 1.01 | locus YLR342W, strain FKS1, stronger effect = lower value 1.01 | locus YLR357W, strain rsc2, stronger effect = lower value 0.999 | locus YLR370C, strain arc18, stronger effect = lower value 0.973 | locus YLR384C, strain iki3, stronger effect = lower value 0.993 | locus YML120C, strain ndi1, stronger effect = lower value 0.982 | locus YMR058W, strain fet3, stronger effect = lower value 1 | locus YMR125W, strain sto1, stronger effect = lower value 1.02 | locus YMR129W, stronger effect = lower value 0.997 | locus YMR205C, strain PFK2, stronger effect = lower value 1.02 | locus YMR231W, strain pep5, stronger effect = lower value 0.994 | locus YNL071W, strain lat1, stronger effect = lower value 1.01 | locus YNL183C, strain NPR1, stronger effect = lower value 0.95 | locus YNL209W, strain ssb2, stronger effect = lower value 0.993 | locus YNL248C, strain rpa49, stronger effect = lower value 1.06 | locus YNL322C, strain KRE1 (second series), stronger effect = lower value 0.994 | locus YNR049C, strain mso1, stronger effect = lower value 0.99 | locus YOR001W, strain rrp6, stronger effect = lower value 0.964 | locus YOR070C, strain gyp1, stronger effect = lower value 0.992 | locus YOR080W, strain dia2, stronger effect = lower value 0.998 | locus YOR083W, strain WHI5, stronger effect = lower value 1.02 | locus YOR106W, strain vam3, stronger effect = lower value 1.02 | locus YOR231W, strain MKK1, stronger effect = lower value 1.02 | locus YOR265W, strain rbl2, stronger effect = lower value 0.984 | locus YOR270C, strain vph1, stronger effect = lower value 1.04 | locus YOR290C, strain snf2, stronger effect = lower value 0.996 | locus YPL051W, strain arl3, stronger effect = lower value 1.04 | locus YPL078C, strain atp4, stronger effect = lower value 1.04 | locus YPL106C, strain sse1, stronger effect = lower value 0.981 | locus YPL240C, strain hsp82, stronger effect = lower value 0.975 | locus YPL256C, strain CLN2, stronger effect = lower value 0.984
